Each structure is given as a SMILES string. Results filed as inconclusive are left out. Calls of active or inactive are those of the source. How the source made its calls, unless noted: active means hit-call score of the fitted dose curve at least 0.9, where 1 is the maximum; inactive means score below 0.9.

In assay [1] the target is human Peroxisome Proliferator-activated Receptor delta (PPARd), PPARD (gene 5467) (UniProt Q03181). The experiment in a line: ATG_PPARd_TRANS: Attagene TRANS-FACTORIAL HepG2 Assay for human Peroxisome Proliferator-activated Receptor delta (PPARd) (AID 2283002; active means hit-call score of the fitted dose curve at least 0.9, where 1 is the maximum). Put shortly: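 HepG2 cells transiently transfected with GAL4-UAS multiplexed reporter units driven by exogenous chimeric NR-GAL4 proteins; 24 h compound exposure. Reporter mRNA measured by RT-PCR, 6-FAM primer extension, HpaI digestion and capillary electrophoresis; gain of signal fitted relative to DMSO.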

Assay [2] is described as follows: BSK_3C_Proliferation: Cell Proliferation Assessment in the BioMAP Diversity Plus: 3C Assay (AID 2283006).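 On AC50: potency may reflect either rise or fall in cell number versus DMSO.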 Conditions: primary human endothelial cells (HUVEC). A digest of the protocol: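 Human umbilical vein endothelial cells were grown sub-confluent and exposed to chemical for 48 h, then fixed with 10% TCA and stained with 0.1% sulforhodamine B; absorbance at 560 nm gave relative cell number, fitted bidirectionally against DMSO baseline.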

Assay [3] deals with Nuclear receptor subfamily 1 group I member 2 (Homo sapiens) (UniProt O75469). The assay can be described thus: ATG_PXR_TRANS: Attagene TRANS-FACTORIAL HepG2 Assay for human Pregnane X Receptor (PXR) (AID 2283008; active means hit-call score of the fitted dose curve at least 0.9, where 1 is the maximum). Put shortly:
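Measures mRNA induction of a GAL4-UAS-driven reporter in human HepG2 cells transiently expressing PXR fused to Gal4, following 24 h treatment. DMSO served as negative control and baseline.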

Assay [4] deals with human RAR-related Orphan Receptor beta (RORb), RORB (gene 6096) (UniProt Q92753). The experiment in a line: ATG_RORb_TRANS: Attagene TRANS-FACTORIAL HepG2 Assay for human RAR-related Orphan Receptor beta (RORb) (AID 2283010; active means hit-call score of the fitted dose curve at least 0.9, where 1 is the maximum). Put shortly:
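HepG2 cells were transiently transfected with multiplexed GAL4-UAS reporter units expressing chimeric nuclear receptor–GAL4 proteins, then dosed for 24 h. Reporter mRNA was quantified by RT-PCR with fluorescent labelling and capillary electrophoresis; gain of signal was fitted relative to DMSO.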

In assay [5] the target is Retinoic acid receptor RXR-alpha (Homo sapiens) (UniProt P19793). The assay can be described thus: ATG_RXRa_TRANS: Attagene TRANS-FACTORIAL HepG2 Assay for human Retinoid X Receptor alpha (RXRa) (AID 2283012; active means hit-call score of the fitted dose curve at least 0.9, where 1 is the maximum). A digest of the protocol:
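HepG2 cells transiently transfected with multiplexed GAL4-UAS reporter units and chimeric NR-GAL4 fusions, dosed 24 h. Reporter mRNA measured by RT-PCR, FAM labelling, HpaI digestion and capillary electrophoresis; gain-of-signal fitted relative to DMSO baseline.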

The target of assay [6] is human Retinoid X Receptor beta (RXRb), RXRB (gene 6257) (UniProt P28702). The experiment in a line: ATG_RXRb_TRANS: Attagene TRANS-FACTORIAL HepG2 Assay for human Retinoid X Receptor beta (RXRb) (AID 2283013; active means hit-call score of the fitted dose curve at least 0.9, where 1 is the maximum). Put shortly:
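HepG2 cells transiently transfected with multiplexed reporter units driven by GAL4-UAS and exogenous chimeric NR-Gal4 proteins; treated 24 h. Reporter mRNA measured by RT-PCR, 6-FAM labelling and capillary electrophoresis; gain-of-signal fitted versus DMSO baseline.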

Read-out in assay [7]: E-selectin (Homo sapiens) (UniProt P16581)
The assay can be described thus: BSK_3C_Eselectin: BioMAP Diversity Plus: 3C Assay for Eselectin Biomarker Activity (AID 2283015).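 On outcome: cell surface E-selectin protein quantified by ELISA 24 h after dosing.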 Conditions: primary human endothelial cells (HUVEC); actives raise or lower the signal. A digest of the protocol:
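Primary human umbilical vein endothelial cells (3C system) were dosed with chemical and cell-surface E-selectin measured by ELISA 24 h later. Bidirectional curve fitting used DMSO as negative control and baseline.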

Read-out in assay [8]: Interleukin-1 alpha (IL1a), IL1A (gene 3552)
The experiment in a line: BSK_BE3C_IL1a: BioMAP Diversity Plus: BE3C Assay for Interleukin-1 alpha (IL1a) Biomarker Activity (AID 2283016). Conditions: primary human bronchial epithelial cells; actives raise or lower the signal. A digest of the protocol:
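Human primary bronchial epithelial cells (BE3C system) were dosed with compound and IL-1a measured by ELISA 24 h later. Activity was fitted bidirectionally against DMSO baseline; cytotoxicity was tracked in parallel cultures by SRB total-protein staining.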

Read-out in assay [9]: Monocyte Chemoattractant Protein-1 (MCP1), CCL2 (gene 6347)
The assay can be described thus: BSK_3C_MCP1: BioMAP Diversity Plus: 3C Assay for Monocyte Chemoattractant Protein-1 (MCP1) Biomarker Activity (AID 2283017). Conditions: primary human endothelial cells (HUVEC); actives raise or lower the signal. A digest of the protocol: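 Primary human umbilical vein endothelial cells (3C system) were exposed to test chemical for 24 h, after which MCP-1 was quantified by ELISA. Activity was fitted bidirectionally against DMSO as negative control and baseline.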

Read-out in assay [10]: Monocyte Chemoattractant Protein-1 (MCP1), CCL2 (gene 6347)
The assay can be described thus: BSK_4H_MCP1: BioMAP Diversity Plus: 4H Assay for Monocyte Chemoattractant Protein-1 (MCP1) Biomarker Activity (AID 2283018). Conditions: primary human endothelial cells (HUVEC); actives raise or lower the signal. Put shortly:
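Human umbilical vein endothelial cells (4H system) dosed with chemical; MCP-1 measured by ELISA 24 h after dosing. Bidirectional curve fitting against DMSO negative control as baseline; parallel SRB total-protein staining tracks overt cytotoxicity.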

Read-out in assay [11]: Human Leukocyte Antigen - DR isotype (HLADR), HLA-DRA (gene 3122)
The assay can be described thus: BSK_3C_HLADR: BioMAP Diversity Plus: 3C Assay for Human Leukocyte Antigen - DR isotype (HLADR) Biomarker Activity (AID 2283019).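 On outcome: ELISA of cell-surface HLA-DR on HUVEC 24 h after dosing.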 Conditions: primary human endothelial cells (HUVEC); actives raise or lower the signal. Put shortly:
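Primary human umbilical vein endothelial cells (3C system) were dosed with compound and cell-surface HLA-DR was quantified by ELISA at 24 h. Activity was fitted bidirectionally against DMSO as negative control and baseline.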

Read-out in assay [12]: Interleukin-8 (IL8), CXCL8 (gene 3576)
The assay can be described thus: BSK_3C_IL8: BioMAP Diversity Plus: 3C Assay for Interleukin-8 (IL8) Biomarker Activity (AID 2283020). Conditions: primary human endothelial cells (HUVEC); actives raise or lower the signal. Put shortly:
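Primary human umbilical vein endothelial cells (3C system) were exposed to test chemical for 24 h, then IL-8 was quantified by ELISA. Responses were fitted bidirectionally against DMSO vehicle as baseline.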

Read-out in assay [13]: Monokine induced gamma interferon (MIG), CXCL9 (gene 4283)
The experiment in a line: BSK_3C_MIG: BioMAP Diversity Plus: 3C Assay for Monokine induced gamma interferon (MIG) Biomarker Activity (AID 2283021).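 On AC50: MIG protein level measured by immunoassay in the treated endothelial cultures.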 Conditions: primary human endothelial cells (HUVEC); actives raise or lower the signal. Put shortly: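 Primary human umbilical vein endothelial cells in the 3C system were exposed to chemical for 24 h, after which MIG was quantified by ELISA. Activity was fitted bidirectionally against DMSO as negative control and baseline.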

Read-out in assay [14]: Intercellular Adhesion Molecule 1 (ICAM1), ICAM1 (gene 3383)
The experiment in a line: BSK_3C_ICAM1: BioMAP Diversity Plus: 3C Assay for Intercellular Adhesion Molecule 1 (ICAM1) Biomarker Activity (AID 2283003). Conditions: primary human endothelial cells (HUVEC); actives raise or lower the signal. Put shortly:
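Primary human umbilical vein endothelial cells in the BioMAP 3C system were exposed to chemicals for 24 h, then ICAM-1 was quantified by ELISA. Activity was fitted bidirectionally against the DMSO negative control baseline.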

Assay [15] deals with Peroxisome proliferator-activated receptor gamma (Homo sapiens) (UniProt P37231). The experiment in a line: ATG_PPARg_TRANS: Attagene TRANS-FACTORIAL HepG2 Assay for human Peroxisome Proliferator-activated Receptor-gamma (PPARg) (AID 2283007; active means hit-call score of the fitted dose curve at least 0.9, where 1 is the maximum). Put shortly: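 Liver-derived HepG2 cells expressing an exogenous NR-Gal4 chimera alongside GAL4-UAS reporter genes; 24 h exposure. Fluorescence of reporter RT-PCR products, separated by capillary electrophoresis, gives mRNA induction relative to DMSO.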

The target of assay [16] is human RAR-related Orphan Receptor gamma (RORg), RORC (gene 6097) (UniProt P51449). The assay can be described thus: ATG_RORg_TRANS: Attagene TRANS-FACTORIAL HepG2 Assay for human RAR-related Orphan Receptor gamma (RORg) (AID 2283011; active means hit-call score of the fitted dose curve at least 0.9, where 1 is the maximum). A digest of the protocol: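 Readout: reporter transcript induction (RT-PCR, fluorescent primer extension, capillary electrophoresis) after 24 h compound exposure of transiently transfected HepG2 cells carrying a RORg-Gal4 chimera and GAL4-UAS reporters; DMSO served as baseline, with increasing signal fitted.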

The target in assay [17] is human Thyroid Receptor alpha (THRa1), THRA (gene 7067) (UniProt P10827). The assay can be described thus: ATG_THRa1_TRANS: Attagene TRANS-FACTORIAL HepG2 Assay for human Thyroid Receptor alpha (THRa1) (AID 2283014; active means hit-call score of the fitted dose curve at least 0.9, where 1 is the maximum). A digest of the protocol: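 HepG2 cells transiently transfected with multiplexed GAL4-UAS reporter units for exogenous chimeric THRa1-Gal4; reporter mRNA measured 24 h after dosing by RT-PCR, 6-FAM labelling, HpaI digestion and capillary electrophoresis. Gain-of-signal fitted versus DMSO baseline.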

The target in assay [18] is Retinoic acid receptor alpha (Homo sapiens) (UniProt P10276). The assay can be described thus: ATG_RARa_TRANS: Attagene TRANS-FACTORIAL HepG2 Assay for human Retinoic Acid Receptor alpha (RARa) (AID 2283005; active means hit-call score of the fitted dose curve at least 0.9, where 1 is the maximum). A digest of the protocol:
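HepG2 transiently transfected with multiplex GAL4-UAS reporter units including a human RARa–GAL4 chimera; 24 h compound exposure. Reporter mRNA quantified by RT-PCR, 6-FAM labeling and capillary electrophoresis; gain of signal versus DMSO.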

Assay [19] addresses human Retinoic Acid Receptor gamma (RARg), RARG (gene 5916) (UniProt P13631). The assay can be described thus: ATG_RARg_TRANS: Attagene TRANS-FACTORIAL HepG2 Assay for human Retinoic Acid Receptor gamma (RARg) (AID 2283009; active means hit-call score of the fitted dose curve at least 0.9, where 1 is the maximum). Put shortly: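 HepG2 cells transiently transfected with multiplexed reporter units expressing chimeric RARg-GAL4 and GAL4-UAS-driven reporters; 24 h compound exposure. Reporter mRNA quantified by RT-PCR with fluorescent labelling and capillary electrophoresis; gain-of-signal fitted relative to DMSO baseline.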

Sequence of human Retinoic Acid Receptor gamma (RARg), RARG (gene 5916) (P13631 whole entry, looked up, the tested form may be a part): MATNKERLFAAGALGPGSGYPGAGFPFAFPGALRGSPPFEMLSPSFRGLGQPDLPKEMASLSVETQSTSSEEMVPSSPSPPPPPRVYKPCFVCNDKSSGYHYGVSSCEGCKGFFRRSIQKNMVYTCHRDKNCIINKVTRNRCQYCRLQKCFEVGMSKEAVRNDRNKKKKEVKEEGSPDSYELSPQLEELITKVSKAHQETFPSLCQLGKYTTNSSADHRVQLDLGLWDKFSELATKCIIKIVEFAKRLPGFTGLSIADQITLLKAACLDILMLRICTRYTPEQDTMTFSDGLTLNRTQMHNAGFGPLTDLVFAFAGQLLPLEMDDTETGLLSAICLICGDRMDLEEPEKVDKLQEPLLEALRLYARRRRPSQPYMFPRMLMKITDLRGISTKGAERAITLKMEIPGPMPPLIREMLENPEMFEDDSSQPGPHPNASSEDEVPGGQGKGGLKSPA
Sequence of Retinoic acid receptor RXR-alpha (Homo sapiens) (P19793 whole entry, looked up, the tested form may be a part): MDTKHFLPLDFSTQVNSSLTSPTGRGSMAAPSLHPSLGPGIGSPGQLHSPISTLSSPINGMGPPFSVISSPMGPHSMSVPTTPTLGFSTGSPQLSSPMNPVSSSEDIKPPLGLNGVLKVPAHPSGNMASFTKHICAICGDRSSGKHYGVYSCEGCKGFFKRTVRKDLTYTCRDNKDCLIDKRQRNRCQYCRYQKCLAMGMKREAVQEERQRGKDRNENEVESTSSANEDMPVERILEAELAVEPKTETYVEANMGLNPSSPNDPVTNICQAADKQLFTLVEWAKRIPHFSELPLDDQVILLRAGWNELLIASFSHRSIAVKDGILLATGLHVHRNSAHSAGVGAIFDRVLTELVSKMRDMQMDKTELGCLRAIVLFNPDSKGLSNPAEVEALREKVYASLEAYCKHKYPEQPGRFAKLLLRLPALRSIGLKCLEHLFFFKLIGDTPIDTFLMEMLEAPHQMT
Sequence of E-selectin (Homo sapiens) (P16581 whole entry, looked up): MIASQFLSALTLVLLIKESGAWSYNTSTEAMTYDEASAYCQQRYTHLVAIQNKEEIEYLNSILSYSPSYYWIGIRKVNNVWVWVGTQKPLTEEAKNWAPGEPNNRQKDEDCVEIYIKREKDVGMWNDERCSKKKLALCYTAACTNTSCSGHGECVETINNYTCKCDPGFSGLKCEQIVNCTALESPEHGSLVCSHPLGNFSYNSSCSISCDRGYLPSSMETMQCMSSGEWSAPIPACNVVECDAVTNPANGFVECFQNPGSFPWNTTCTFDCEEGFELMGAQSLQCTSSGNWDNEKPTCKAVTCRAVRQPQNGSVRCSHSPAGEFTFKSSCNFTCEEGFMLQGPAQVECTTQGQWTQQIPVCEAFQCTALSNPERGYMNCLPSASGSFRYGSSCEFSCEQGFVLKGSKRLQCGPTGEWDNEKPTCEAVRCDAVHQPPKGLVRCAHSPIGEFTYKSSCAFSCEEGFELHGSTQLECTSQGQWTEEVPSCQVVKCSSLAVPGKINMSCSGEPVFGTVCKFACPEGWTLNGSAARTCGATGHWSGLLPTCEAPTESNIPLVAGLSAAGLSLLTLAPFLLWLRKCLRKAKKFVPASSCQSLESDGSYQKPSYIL
Sequence of Nuclear receptor subfamily 1 group I member 2 (Homo sapiens) (O75469 whole entry, looked up, the tested form may be a part): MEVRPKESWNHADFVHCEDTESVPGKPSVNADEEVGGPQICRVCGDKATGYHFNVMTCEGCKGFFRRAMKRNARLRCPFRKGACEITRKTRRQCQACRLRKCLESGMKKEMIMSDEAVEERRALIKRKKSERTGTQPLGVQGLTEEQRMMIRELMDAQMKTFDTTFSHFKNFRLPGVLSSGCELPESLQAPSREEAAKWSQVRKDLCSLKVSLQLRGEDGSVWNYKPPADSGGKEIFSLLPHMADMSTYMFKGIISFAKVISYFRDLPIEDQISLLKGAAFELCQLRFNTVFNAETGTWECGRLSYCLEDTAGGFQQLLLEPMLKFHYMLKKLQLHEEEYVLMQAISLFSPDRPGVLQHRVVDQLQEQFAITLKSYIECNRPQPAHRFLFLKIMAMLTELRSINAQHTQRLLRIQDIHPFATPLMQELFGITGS
Sequence of human Peroxisome Proliferator-activated Receptor delta (PPARd), PPARD (gene 5467) (Q03181 whole entry, looked up, the tested form may be a part): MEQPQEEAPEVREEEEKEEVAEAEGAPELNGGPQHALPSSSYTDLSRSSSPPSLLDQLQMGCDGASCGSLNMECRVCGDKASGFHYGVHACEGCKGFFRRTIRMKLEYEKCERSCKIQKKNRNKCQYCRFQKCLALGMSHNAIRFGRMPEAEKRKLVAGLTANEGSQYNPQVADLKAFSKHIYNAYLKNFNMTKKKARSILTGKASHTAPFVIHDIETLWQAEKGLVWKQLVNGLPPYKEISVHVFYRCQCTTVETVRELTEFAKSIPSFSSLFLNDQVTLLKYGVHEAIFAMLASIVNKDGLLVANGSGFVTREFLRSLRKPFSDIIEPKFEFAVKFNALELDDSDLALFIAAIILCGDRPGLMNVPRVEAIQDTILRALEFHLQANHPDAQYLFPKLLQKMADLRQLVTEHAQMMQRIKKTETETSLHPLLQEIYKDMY
Sequence of human Thyroid Receptor alpha (THRa1), THRA (gene 7067) (P10827 whole entry, looked up, the tested form may be a part): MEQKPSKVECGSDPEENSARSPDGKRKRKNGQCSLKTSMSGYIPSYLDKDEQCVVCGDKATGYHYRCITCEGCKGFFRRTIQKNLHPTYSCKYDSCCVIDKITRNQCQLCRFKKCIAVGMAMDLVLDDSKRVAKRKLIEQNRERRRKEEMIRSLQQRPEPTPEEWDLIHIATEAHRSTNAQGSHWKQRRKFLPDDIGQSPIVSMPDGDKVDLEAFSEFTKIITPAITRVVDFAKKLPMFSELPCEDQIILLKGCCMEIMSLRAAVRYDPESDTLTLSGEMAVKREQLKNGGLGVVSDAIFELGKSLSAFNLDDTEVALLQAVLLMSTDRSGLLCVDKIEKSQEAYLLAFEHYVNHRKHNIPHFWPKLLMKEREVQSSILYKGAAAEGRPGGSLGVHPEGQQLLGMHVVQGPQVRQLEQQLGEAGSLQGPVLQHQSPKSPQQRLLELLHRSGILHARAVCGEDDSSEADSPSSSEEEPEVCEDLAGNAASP
Sequence of Peroxisome proliferator-activated receptor gamma (Homo sapiens) (P37231 whole entry, looked up, the tested form may be a part): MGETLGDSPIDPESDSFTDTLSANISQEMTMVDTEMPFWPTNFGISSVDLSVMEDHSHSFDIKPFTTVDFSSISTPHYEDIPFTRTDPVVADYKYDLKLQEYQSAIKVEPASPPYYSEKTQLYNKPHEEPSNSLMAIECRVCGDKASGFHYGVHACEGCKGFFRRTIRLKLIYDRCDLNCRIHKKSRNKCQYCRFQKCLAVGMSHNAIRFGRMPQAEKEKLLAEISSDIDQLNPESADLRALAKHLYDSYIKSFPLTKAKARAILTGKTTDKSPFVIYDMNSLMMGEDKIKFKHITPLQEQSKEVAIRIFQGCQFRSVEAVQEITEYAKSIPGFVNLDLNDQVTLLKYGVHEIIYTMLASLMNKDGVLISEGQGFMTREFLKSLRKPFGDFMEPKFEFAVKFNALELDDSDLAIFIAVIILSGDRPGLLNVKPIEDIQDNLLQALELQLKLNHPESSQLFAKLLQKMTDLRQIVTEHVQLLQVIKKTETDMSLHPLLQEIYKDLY
Sequence of human RAR-related Orphan Receptor gamma (RORg), RORC (gene 6097) (P51449 whole entry, looked up, the tested form may be a part): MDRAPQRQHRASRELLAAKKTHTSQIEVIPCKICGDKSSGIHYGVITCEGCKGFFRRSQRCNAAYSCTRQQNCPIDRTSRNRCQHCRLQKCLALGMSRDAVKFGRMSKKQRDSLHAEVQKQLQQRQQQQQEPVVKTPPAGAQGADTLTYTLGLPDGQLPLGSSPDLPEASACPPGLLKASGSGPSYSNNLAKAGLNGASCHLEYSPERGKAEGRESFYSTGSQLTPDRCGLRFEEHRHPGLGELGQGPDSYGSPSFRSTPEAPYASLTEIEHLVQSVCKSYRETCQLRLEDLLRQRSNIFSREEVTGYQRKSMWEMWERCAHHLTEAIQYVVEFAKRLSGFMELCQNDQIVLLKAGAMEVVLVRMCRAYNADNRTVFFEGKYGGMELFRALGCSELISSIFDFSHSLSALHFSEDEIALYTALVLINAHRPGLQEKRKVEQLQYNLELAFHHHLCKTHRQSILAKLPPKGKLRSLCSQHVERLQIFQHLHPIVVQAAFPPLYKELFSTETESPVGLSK
Sequence of human Retinoid X Receptor beta (RXRb), RXRB (gene 6257) (P28702 whole entry, looked up, the tested form may be a part): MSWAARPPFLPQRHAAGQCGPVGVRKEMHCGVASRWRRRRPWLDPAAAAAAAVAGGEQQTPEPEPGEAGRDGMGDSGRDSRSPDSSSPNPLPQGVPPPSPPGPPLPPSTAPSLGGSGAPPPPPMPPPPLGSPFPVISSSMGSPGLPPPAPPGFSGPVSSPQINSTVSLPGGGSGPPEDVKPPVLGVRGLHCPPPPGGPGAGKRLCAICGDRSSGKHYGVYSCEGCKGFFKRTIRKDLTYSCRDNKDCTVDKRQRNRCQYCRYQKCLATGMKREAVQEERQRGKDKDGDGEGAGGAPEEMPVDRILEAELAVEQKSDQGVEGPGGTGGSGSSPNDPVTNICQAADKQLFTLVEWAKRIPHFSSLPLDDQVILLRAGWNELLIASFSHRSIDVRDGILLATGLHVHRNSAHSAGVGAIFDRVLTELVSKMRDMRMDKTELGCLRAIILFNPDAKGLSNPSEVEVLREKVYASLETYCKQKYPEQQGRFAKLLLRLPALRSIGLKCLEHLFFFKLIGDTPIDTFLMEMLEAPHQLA
Sequence of Retinoic acid receptor alpha (Homo sapiens) (P10276 whole entry, looked up, the tested form may be a part): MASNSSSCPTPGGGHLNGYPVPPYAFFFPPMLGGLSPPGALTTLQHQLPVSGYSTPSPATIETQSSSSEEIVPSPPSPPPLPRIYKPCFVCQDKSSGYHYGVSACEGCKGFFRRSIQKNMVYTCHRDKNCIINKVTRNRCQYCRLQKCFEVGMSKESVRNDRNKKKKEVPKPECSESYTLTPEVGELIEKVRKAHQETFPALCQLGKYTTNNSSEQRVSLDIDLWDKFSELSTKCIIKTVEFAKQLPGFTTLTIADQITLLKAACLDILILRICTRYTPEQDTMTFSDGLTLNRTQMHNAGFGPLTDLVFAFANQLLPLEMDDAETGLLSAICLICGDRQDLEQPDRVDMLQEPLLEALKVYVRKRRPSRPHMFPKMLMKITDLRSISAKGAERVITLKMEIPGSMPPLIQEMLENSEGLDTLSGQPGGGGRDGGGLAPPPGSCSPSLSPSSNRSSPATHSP

In the case of `O=C=NCCCCCCN=C=O`, the result in [1], in assay [2], in assay [3], in [4], in assay [5] and in assay [6] was inactive. The result in assay [7], in [8], in assay [9], in assay [10], in [11] and in [12] was inactive. In [13], the outcome was inactive.

In general, AC50 refers to the concentration giving half of the maximal activity seen. In the case of `CC[C@H](NC(=O)c1cc(F)ccc1NS(=O)(=O)c1cccc2cccnc12)c1ccccc1`, the call in [1], in assay [2], in [5], in assay [7], in assay [8] and in assay [9] was inactive. Also, the outcome in [10], in assay [11], in assay [12] and in assay [13] was inactive. For the same compound, the AC50 in assay [3] was 0.0124 µM (active).

For `O=C1c2ccccc2C(=O)N1CCc1noc(-c2ccc(CN3CCCCCC3)s2)n1`, the outcome in assay [1], in [14], in [2], in assay [15], in assay [16] and in assay [5] was inactive. Besides, the result in assay [17], in assay [7], in [8], in assay [9], in assay [10] and in assay [12] was inactive. In assay [13], the result was inactive. Moreover, the AC50 in assay [3] is 2.72 µM (active); in [11], 26.7 µM (active).

Turning to `CCN(CC)C(=O)c1cc(S(=O)(=O)Cc2ccccc2)c(N2CCC(c3ccccc3)CC2)cc1N(CC)CCN(C)C`, the call in [18] and in assay [19] was inactive. The AC50 in assay [2] was 6.12 µM (active); in assay [3], 0.091 µM (active); in [7], 27.2 µM (active); in assay [8] it was 9.53 µM (active); in [9], 10.4 µM (active); in assay [10], 18.7 µM (active). In addition, the AC50 in [11] was 6.27 µM (active); in assay [12] it was 13.8 µM (active); in assay [13], 29.9 µM (active).

With `Cc1cc2c(cc1C(F)(F)F)N(C(=O)Nc1ccc(Oc3cccnc3C)nc1)CC2`, the result in [1], in assay [3], in assay [19], in assay [16], in assay [6] and in assay [17] was inactive. Moreover, the outcome in assay [7], in [8], in [9] and in [10] was inactive. Further, the values for the AC50 in assay [2], in [11] and in assay [12] were 9.22 µM (active), 18.4 µM (active) and 0.889 µM (active), respectively.

`Cc1oc2c(NC(=O)c3c(Cl)cccc3Cl)cccc2c1C(C)(C)O`: the compound was classed as inactive in [1], in assay [14], in [18], in assay [19], in assay [5] and in assay [17]. Besides, the result in [9], in [10], in assay [12] and in assay [13] was inactive. The AC50 in [2] is 21.4 µM (active); in assay [15], 3.28 µM (active); in assay [3] it was 0.204 µM (active); in [7], 13 µM (active); in [8], 23.6 µM (active); in assay [11], 21.8 µM (active).

For the compound `CN(C)c1ccc(C(=C2C=CC(=[N+](C)C)C=C2)c2ccc(N(C)C)cc2)cc1`, the call in assay [1], in assay [5] and in assay [17] was inactive. Moreover, the AC50 in assay [2] is 2.42 µM (active); in [7], 0.815 µM (active); in assay [8] it was 2.36 µM (active); in assay [9], 0.798 µM (active); in [10], 0.66 µM (active); in [11], 0.344 µM (active). The AC50 in assay [12] was 5.53 µM (active).

Values taken from PubChem BioAssay (EPA / NIEHS).
